The panel holds about 83,000 compounds, 20% with a hit somewhere; the sample as a whole holds those more often.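 The endpoint reported here, percent growth, reads 100 for growth as untreated, 0 for no net growth and -100 for all cells dead.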 Unmarked numbers belong to inactive results. Calls of active or inactive are those of the source. How the source made its calls: active means growth percent below 10; inactive means the rest.
Key:
Experiment in all cases: NCI-60 one-dose screen, 48 h (100 = growth as untreated, 0 = no growth, -100 = all killed)
Conditions in all cases: 10 µM unless noted
DU-145 prostate = tested on: DU-145 prostate
K-562 leukemia = tested on: K-562 leukemia
MALME-3M melanoma = tested on: MALME-3M melanoma
MDA-MB-231 breast = tested on: MDA-MB-231 breast
RXF 393 renal = tested on: RXF 393 renal
SF-268 CNS = tested on: SF-268 CNS
SF-539 CNS = tested on: SF-539 CNS
UACC-257 melanoma = tested on: UACC-257 melanoma
M14 melanoma = tested on: M14 melanoma
HCT-15 colon = tested on: HCT-15 colon
HT29 colon = tested on: HT29 colon
SNB-75 CNS = tested on: SNB-75 CNS
SNB-19 CNS = tested on: SNB-19 CNS
U251 CNS = tested on: U251 CNS
PC-3 prostate = tested on: PC-3 prostate
SK-MEL-5 melanoma = tested on: SK-MEL-5 melanoma
UACC-62 melanoma = tested on: UACC-62 melanoma
SK-MEL-28 melanoma = tested on: SK-MEL-28 melanoma
LOX IMVI melanoma = tested on: LOX IMVI melanoma

SMILES	growth (DU-145 prostate)	growth (K-562 leukemia)	growth (MALME-3M melanoma)	growth (MDA-MB-231 breast)	growth (RXF 393 renal)	growth (SF-268 CNS)	growth (SF-539 CNS)	growth (UACC-257 melanoma) [%]	growth (M14 melanoma)	growth (HCT-15 colon)	growth (HT29 colon)	growth (SNB-75 CNS)	growth (SNB-19 CNS) [%]	growth (U251 CNS)	growth (PC-3 prostate)	growth (SK-MEL-5 melanoma) [%]	growth (UACC-62 melanoma) [%]	growth (SK-MEL-28 melanoma)	growth (LOX IMVI melanoma)
COc1ccc(-c2nc3ccccn3c2-c2nc3ccc(Cl)cc3[nH]2)cc1	107%	54.6%	109%	95.2%	95.8%	112%	98.9%	94.2	103%	89.1%	83.7%	67.5%	96.2	92.9%	57.5%	83	86.3	101%	
O=C1NC(=Nc2ccc(S(=O)(=O)Nc3nccs3)cc2)S/C1=C\c1coc2ccccc2c1=O	121%	93.8%	109%	105%	105%	123%	96.2%	105	105%	104%	97.6%	55.9%	98.5	102%	95%	103	99.5	111%	
COc1ccc2nc(-c3c(-c4ccccc4)nc4ncccn34)[nH]c2c1	115%	101%	112%	99.3%	104%	109%	100%	105	107%	96.5%	94.1%	78.1%	101	99.5%	97.3%	95.6	95.3	91.5%	
C#Cc1cc2c(N)c(C(=O)c3cc(OC)c(OC)c(OC)c3)[nH]c2cc1OC	19%	13.4%	25.7%	49.2%	-5.3% (active)	49.6%	-23.6% (active)	70.5	19.9%	32.2%	6.27% (active)	-8.14% (active)	43.7		16.3%	19.9	34.7	40.3%	46.1%
COc1ccc2c(c1)C/C(=C\c1cc(-c3ccc4c(c3)OCO4)n[nH]1)C2=O	112%	60.1%	112%	79.7%	95.6%	106%	92.4%	103	97.2%	90.3%	127%	55.1%	92.5	94.8%	71.6%	88.5	90.3	104%	
Nc1c(C(=O)Nc2cccc(Br)c2)sc2nc3c(cc12)C(=O)CCC3	1.18% (active)	13.7%	16.6%	38.5%	-1.14% (active)	62.6%	25.5%	68		33%	8.17% (active)	-4.52% (active)	32.7	37.7%	14.3%	20.5	35.3	48.3%	
C/C(=N/NC(N)=S)C(=O)O	102%	55.3%	102%	91.1%	116%	101%	101%	61.1	97.4%	82.9%	56.5%	95.3%	98.4	73.9%	72.8%	102	99.9	103%	74.9%
CCc1ccc(-c2ccc(Nc3ccccc3)nn2)cc1S(N)(=O)=O	77.1%	12.5%	71.4%	69.3%	77.3%	78.6%	84.3%	83.7	67.1%	65.3%	68%	123%	105	80.8%	60.6%	79.8	81.1	87.7%	
COc1cc(-c2cc(-c3nc4cc(Cl)c(Cl)cc4[nH]3)[nH]n2)cc(OC)c1OC	92.5%	17.5%	46.4%	74%	70.6%	96.5%	77.8%	88	62.3%	52%	72.6%	70.4%	78.1	75.7%	5.57% (active)	19.6	24.1	47.6%	
Cc1ccc(-c2nc3ccc(Cl)cc3c(=O)n2N2C(=O)CSC2c2ccccc2Cl)cc1 (configuration not stated)	73.1%	93.4%	65.8%	59.9%	98.5%	60.4%	78.8%		71.4%	86.9%	83.7%	36.1%	75.2	22.3%	70.6%	94	77.3	98.6%	89.1%
O=c1c(CNc2ccc(S(=O)(=O)Nc3ncccn3)cc2)coc2ccccc12	108%	100%	94%	99.9%	103%	108%	95.2%	108		84.5%	110%	79.4%	94.2	93.3%	92.2%	95.9	89.8	119%	
COc1ccc2c(c1)C/C(=C\c1cc(-c3cc(OC)c(OC)c(OC)c3)n[nH]1)C2=O	113%	53.7%	108%	78.9%	94.9%	100%	89.5%	97.3	100%	91.1%	89.3%	78.4%	91.9	92.3%	56%	75.5	88.1	99.3%	
COc1ccc(C(=O)/C=C/c2cc(-c3cc(OC)c(OC)c(OC)c3)n[nH]2)cc1OC	1.8% (active)	3.36% (active)	-75.5% (active)	-4.03% (active)	-78.8% (active)	-20.1% (active)	-96.2% (active)	24.6	-7.08% (active)	-16.4% (active)	-71% (active)	33.2%	35.2	-85.5% (active)	20.3%	12.3	34.1	-60.6% (active)	-96.3% (active)
C[N+](C)(CCCCCC[N+](C)(C)C1c2ccccc2-c2ccccc21)C1c2ccccc2-c2ccccc21	118%	99.5%	104%	115%	113%	111%	102%	103	106%	105%	110%	95%	105		98.2%	111	108	111%	104%
O=c1c(CNc2ccc(S(=O)(=O)Nc3nccs3)cc2)coc2ccccc12	110%	92.2%	99.7%	98.8%	103%	113%	107%	106	104%	99.9%	101%	73.8%	95.4	95.4%	107%		97.9	121%	
COc1ccc(-c2cc(/C=C/C(=O)c3ccc(OC)c(OC)c3)[nH]n2)cc1	0.792% (active)	-29.8% (active)	63.1%	28.8%	8.62% (active)	7.76% (active)	-50.7% (active)	73.9	41.8%	12.5%	1.11% (active)	9.56% (active)	27	4.42% (active)	4.36% (active)	51.3	37.3	53.9%	
